Reference: PubChem BioAssay (NCI)
This is part of a sample that, as a whole, favours compounds with a hit. Of some 83,000 tested, about 20% had one in any assay.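 Note: values are percent growth. 100 is the growth of untreated cells, values between 100 and 0 indicate rising inhibition; between -100 and 0 indicates cell death.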 Values without a mark were called inactive. Activity calls are given as the source filed them. The calls were made as follows: active = growth percent below 10; inactive = the rest.

Tests used:
Experiment in all cases: NCI-60 one-dose screen, 48 h (100 = growth as untreated, 0 = no growth, -100 = all killed)
Conditions in all cases: 10 µM unless noted
DU-145 prostate = test system: DU-145 prostate
K-562 leukemia = test system: K-562 leukemia
MALME-3M melanoma = test system: MALME-3M melanoma
MDA-MB-231 breast = test system: MDA-MB-231 breast
RXF 393 renal = test system: RXF 393 renal
SF-268 CNS = test system: SF-268 CNS
SF-539 CNS = test system: SF-539 CNS
UACC-257 melanoma = test system: UACC-257 melanoma
M14 melanoma = test system: M14 melanoma

| Structure (SMILES) | growth (DU-145 prostate) | growth (K-562 leukemia) | growth (MALME-3M melanoma) | growth (MDA-MB-231 breast) | growth (RXF 393 renal) | growth (SF-268 CNS) | growth (SF-539 CNS) | growth (UACC-257 melanoma) | growth (M14 melanoma) |
| --- | --- | --- | --- | --- | --- | --- | --- | --- | --- |
| O=C1C2=C(C(=O)c3c(O)ccc(O)c31)N(c1ccc(N3CCOCC3)nc1)Cc1ccccc1O2 | -98% (active) | -17.5% (active) | -91.6% (active) | -89.6% (active) | -92.1% (active) | -42.5% (active) | -72.1% (active) | -92% (active) | -89.3% (active) |
| CCCCNCC(O)c1cc(-c2ccc(C(F)(F)F)cc2)nc(-c2ccc(C(F)(F)F)cc2)c1 (stereo unspecified) | 6.08% (active) | -59.5% (active) | -41.6% (active) | -71.9% (active) | -94.4% (active) | -86% (active) | -74.9% (active) | -70.3% (active) | -79.7% (active) |
| C#CC[C@@H]1C[C@]2(C)[C@H]3CC=C4[C@H]5CC(C)(C)CC[C@]5(C(=O)NCCCCN)CC[C@@]4(C)[C@]3(C)CC[C@H]2C(C)(C)[C@H]1OC(C)=O | -47.9% (active) | -30% (active) | 85% | -58.6% (active) | -43.3% (active) | 89.4% | 86.9% | 111% | 2.23% (active) |
| Fc1cnccc1-c1nc2ccc3[nH]ncc3c2c2c1CCCC2 | 24.1% | 30.9% | 44.2% | 51.2% | -23.9% (active) | 31.9% | 5.76% (active) | 63% | 26% |
| CC1=C(C(=O)Nc2ccc(F)cc2)C(c2ccccc2)C2=C(CC(C)(C)CC2=O)N1 (stereo unspecified) | 95.2% | 56% | 89.8% | 70% | 96.4% | 82.6% | 79.5% | 83.6% | 82.6% |
| COS(=O)(=O)CCN(CCOS(C)(=O)=O)S(C)(=O)=O | 105% | 76% | 98.9% | 109% | 105% | 107% | 91.2% | 82.6% | 94.3% |
| Brc1cccc(-n2ncc3c(Nc4ccc(-c5nnc(-c6ccccc6)o5)cc4)ncnc32)c1 | 111% | 110% | 110% | 93.5% | 92.9% | 98.6% | 95.9% | 108% | 108% |
| Cc1cc(C)cc(Nc2cc(C)nc3nc(C(F)(F)F)nn23)c1 | 38.1% | 20.2% | 45.5% | 50.1% | 52.1% | 28.7% | 4.14% (active) | 30.7% | 24% |
| Oc1ccc(Cl)cc1-c1cc(-c2ccccc2Cl)[nH]n1 | 73.3% | 37.8% | 71.1% | 21.7% | 84.2% | 49.6% | 83.4% | 81.8% | 84.9% |
| C/C(CC(=O)NNc1ccc([N+](=O)[O-])cc1)=N\Nc1ccc([N+](=O)[O-])cc1 | 62.1% | 12.9% | 93.4% | 47% | 118% | 83.8% | 68.2% | 99.6% | 25.5% |
| Cc1c(C)c(C)c([N+](=O)[O-])c([N+](=O)[O-])c1C | 92.2% | 119% | 90.1% | 79.3% | 107% | 93% | 92% | 103% | 104% |
| CCOC(=O)c1ccc(N(CCC(=O)O)C(C)=O)cc1 | 122% | 103% | 99.8% | 110% | 106% | 119% | 107% | 98.2% | 105% |
| N#Cc1c(N)c(C(=O)c2ccc3c(c2)OCCO3)n2c1CCCC2 | 45.2% | 0.198% (active) | -8.49% (active) | 52.3% | 31.4% | 36.9% | 24.2% | 45.9% | 19.4% |
| O=c1c2sc3ncc(Cl)cc3c2nnn1-c1cccc(Cl)c1 | 65.3% | 68.1% | 75.3% | 110% | 96.2% | 66.1% | 82.1% | 112% | 85.1% |
| CC1=C(C(=O)Nc2ccc(F)cc2)C(c2ccc(C)cc2)C2=C(CC(C)(C)CC2=O)N1 (stereo unspecified) | 106% | 93.3% | 102% | 86.6% | 92.1% | 88% | 93.3% | 98.5% | 101% |
| C/C(=N\OC(=O)Nc1ccccc1)c1ccccc1 | 97.1% | 96.6% | 107% | 107% | 87.2% | 104% | 105% | 102% | 103% |
| Cc1ccc(/C=C/C(=N/N=C(N)N)c2ccccc2)cc1 | 2.48% (active) | 11.7% | 40% | 35.5% | -22.9% (active) | 36.7% | 3.64% (active) | 54.5% | -24.4% (active) |
| Nc1nc2ccc([C@@H]3Nc4ccc5[nH]ncc5c4[C@H]4[C@H]5CCC(C5)[C@H]43)cc2s1 | 9.96% (active) | 19.4% | -55.7% (active) | 47.2% | -4.16% (active) | 48.4% | 0.597% (active) | 29.3% | 17.7% |
| CCCCCCCCCCCCCCC(C(=O)OCC)C(=O)OCC | 110% | 121% | 92.8% | 101% | 113% | 110% | 105% | 106% | 108% |
| CN1CCN(Cc2ccc(NC(=O)c3cncc(C#Cc4ncc5cnccn45)c3)cc2C(F)(F)F)CC1 | 46.8% | 8.73% (active) | 14.7% | 25.6% | 51.1% | 56.4% | 37.8% | 55.3% | 9.27% (active) |
| CCN(CC)Cc1cc(Nc2nc(NC3CCC(N(C)C)CC3)c3ccccc3n2)ccc1OC (stereo unspecified) | 98.8% | 7.54% (active) | 69.1% | 39.8% | 74.9% | 69.8% | 73.9% | -32.6% (active) | -10.2% (active) |
| COc1cc(/C=C/C(=O)c2ccc(NC(=O)CSc3nnc(-c4ccc(Cl)cc4)n3-c3ccccc3)cc2)cc(OC)c1OC | 80% | 44.3% | 101% | 54.9% | 55.5% | 77.6% | 91.3% | 73.6% | 76.1% |
| CCCCCCCCCCCCCC(=S)NCCCC[C@H](NC(=O)OCc1ccccc1)C(=O)Nc1ccccc1 | 52.4% | 17.1% | 83.6% | 17.5% | 69.1% | 43.3% | 75.3% | 69.1% | 37.3% |
| O=C(NO)c1ccc(NCc2csc3ccccc23)cc1 | 54.3% | 62% | 60.8% | 60.9% | 71.2% | 68.8% | 70.3% | 70.2% | 59.4% |
| COc1ccc(-c2nsc3c2NC(=O)CC3c2ccc3c(c2)OCO3)cc1 (stereo unspecified) | 14.8% | 0.385% (active) | -1.91% (active) | 36% | 11.3% | 42.8% | -9% (active) | 60.2% | 18.2% |
| COc1ccc(Sc2[nH]c(C=O)c3ccccc23)cc1 | 74.6% | -0.59% (active) | 91.8% | 49.3% | 6.64% (active) | 78% | 64.9% | 91.4% | 76.6% |
| COc1ccc(/C=c2\c(=O)n(-c3ccccc3)c3nn4c(=O)c(=O)[nH]nc4n23)cc1 | 115% | 122% | 104% | 122% | 123% | 104% | 103% | 110% | 99.5% |
| CCN(CC)Cc1cc(Nc2ccnc3cc(Cl)ccc23)cc(-c2ccc(Cl)cc2)c1O | 26.1% | 18.8% | 10% (active) | 48.7% | 46.4% | 8.65% (active) | -25.6% (active) | 10.5% | 10.2% |
| CCOCC(O)(c1ccc(Cl)cc1)c1ccc(Cl)cc1 | 96.1% | 88.1% | 103% | 100% | 117% | 97.4% | 104% | 94.1% | 114% |
